# Many of the other results were omitted from the sample, so hits are more common in it than they were.
# AMA1 RON2 block: AMA1-RON2 (P. falciparum) interaction inhibition. Potency, µM (titrated, usually from 58.2 µM), inactives show at the top dose activity change, negative = inhibition, actives largely listed as inhibitors. AID 720542. 360,000 tested, 0.2% active. AlphaScreen AMA1-biotinylated RON2 peptide binding;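 further: potency means the concentration at half of the fitted maximal effect; 0% = vehicle wells and -100% = peptide control; nearly all actives have a fitted effect of over 45% in size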
#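 AMA1 (3D7) with his tag at 25 nM final met compounds first, then biotinylated RON2 peptide at 25 nM; detection used donor plus acceptor beads, 10 µg/mL apiece, read by AlphaScreen after 30 min at room temperature.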
# Shiga inhibitor: blocks Shiga toxin action in Vero cells. Vero cells, Shiga toxin protein synthesis inhibition reporter. inhibition, % at 38.7 µM. 290,000 tested, 9.2% active. AID 2315; in the data active means inhibition mostly above about 28%, no sharp cut-off; inactive means mostly below about 43%; further: 0% is about no effect
# AmpC no deterg: AmpC beta-lactamase inhibition without detergent; P00811; AmpC nitrocefin hydrolysis, absorbance 480 nm, 0.0001% Triton; Potency, µM (doses to about 57.1 µM), for inactives: at the top dose activity change, negative = inhibition, usual class: inhibitors; 330,000 tested, 0.52% active; AID 485341;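 further: potency means the concentration at half of the fitted maximal effect; plate controls were no compound for no effect and no enzyme for full effect; nearly all actives have a fitted effect of over 20% in size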
# Target sequence (P00811 whole entry, looked up): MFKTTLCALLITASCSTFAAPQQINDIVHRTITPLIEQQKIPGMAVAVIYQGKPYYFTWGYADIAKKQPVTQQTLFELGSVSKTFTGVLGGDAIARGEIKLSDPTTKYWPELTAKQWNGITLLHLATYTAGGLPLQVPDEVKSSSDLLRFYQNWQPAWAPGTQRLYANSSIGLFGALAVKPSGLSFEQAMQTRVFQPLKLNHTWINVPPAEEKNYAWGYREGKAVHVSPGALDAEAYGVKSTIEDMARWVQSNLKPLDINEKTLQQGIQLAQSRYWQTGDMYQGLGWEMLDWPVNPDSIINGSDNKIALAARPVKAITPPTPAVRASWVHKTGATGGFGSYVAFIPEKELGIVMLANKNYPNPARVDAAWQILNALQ
#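 AmpC (5.3 nM in the dispensed reagent) in 20 mM phosphate pH 7.0 with 0.01% (detergent screen) or 0.0001% Triton X-100 was preincubated with compounds for 15 min at room temperature. Nitrocefin was then added from an 800 uM solution, and hydrolysis was followed at 480 nm.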
# Cycloheximide cs: counter-screen for Shiga toxin inhibitors: cycloheximide protein synthesis inhibition | cell reporter, cycloheximide protein synthesis inhibition counterscreen | max response, % | 300,000 tested, 12% active; in the data active means max response mostly above about 13%, no sharp cut-off; inactive means mostly below about 14%; further: read at 38.3 µM for the half of the compounds with a filed dose; 0% is about no effect
# AmpC inh detg: blocks E. coli AmpC beta-lactamase in detergent assay; P00811; AmpC hydrolysis of nitrocefin, absorbance 480 nm, 0.01% Triton; Potency, µM (doses to about 114 µM), without a hit: top-dose activity change, negative = inhibition, hits mostly inhibitors; 370,000 tested, 0.041% active; AID 485294;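 further: potency means the concentration at half of the fitted maximal effect; 0% = no-compound wells and -100% = no-enzyme wells; nearly all actives have a fitted effect of over 25% in size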
#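 AmpC (5.3 nM in the dispensed reagent) in 20 mM phosphate pH 7.0 with 0.01% (detergent screen) or 0.0001% Triton X-100 was preincubated with compounds for 15 min at room temperature. Nitrocefin was then added from an 800 uM solution, and hydrolysis was followed at 480 nm.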
# SARS PLP yeast: inhibitors of SARS-CoV papain-like protease in yeast. S. cerevisiae expressing SARS-CoV PLpro, growth rescue. Potency, µM (doses to about 32.9 µM), for inactives: at the highest dose activity, positive = growth rescue, usual class: activators. 330,000 tested, 0.19% active. AID 485353; calls by dose curve; further: potency means the concentration at half of the fitted maximal effect; 0% is about no effect; nearly all actives have a fitted effect of over 55% in size
# The depositor's hits bear a star; i = inactive; u = inconclusive; x = not tested or not shown; + = active, no number; [ ] = another dose, or the depositor's remark. Unless noted, the call rests on the fitted dose curve; in most records, active means well fitted curve in the direction sought with a large enough effect; inconclusive means small, poorly fitted or top-dose-only effect, or another doubt; inactive means no such curve, though single readings can be large; an effect the other way counts as inactive or inconclusive.
SMILES,AMA1 RON2 block,Shiga inhibitor,AmpC no deterg,Cycloheximide cs,AmpC inh detg,SARS PLP yeast
Fc1ccc(C2CC(c3cccs3)=NN2c2ccccc2)cc1 (centres undefined),192%,19,-23%[11.4 µM],5,-5%,12%
CC(C)c1ccc(NC(=O)[C@@H]2CCC(=O)N2C2OC(=O)c3ccccc32)cc1 (some centres undefined),-3%,38,-8%,28*,-9%,1%
Cc1cc(C)cc(N(CC(=O)Nc2ccc(-c3nc4ccc(C)cc4s3)cc2)S(C)(=O)=O)c1,-1%[2.32 µM],77*,-30%,36*,-16%,-6%
COCCCN1CC23C=CC(O2)C(C(=O)O)C3C1=O (centres undefined),-1%,15,-12%,-1,-13%,0%
CCN1CCN(c2ccc(NC(=O)COc3ccc(Cl)cc3C)cc2)CC1,-15%,x,-7%,x,x,1%
COc1cccc(C(=O)/C=C2\Sc3ccccc3N2C)c1,11%,84*,-25%,31*,-10%,-3%
Clc1ccc(C2=NNC(=NCc3ccccc3)SC2)cc1,69%,74*,-55%,20,-7%,-2%
CC1CCC(NC(=O)Cn2ncc3ccccc32)CC1 (centres undefined),-4%,+,2.5µM*,18*,u,-3%
CC(=O)Nc1cccc(NC(=O)CSc2nc(=O)n(Cc3ccncc3)c3c2CCC3)c1,-5%,x,26%,x,4%,0%
CSc1nnc(NC(=O)c2nc(S(=O)(=O)Cc3cccc(C)c3)ncc2Cl)s1,53%,104*,-26%,62*,11%,25%
CC(=O)c1cccc(Nc2nc(-c3ccccc3)cs2)c1,14%,107*,-43%,33*,1%,-1%
Cc1ccnc(NC(=O)c2ccc([N+](=O)[O-])s2)c1,41%,85*,-10%,60*,0%,-2%
Cc1ccccc1C(=O)Nc1nc2c(C)csc2c(=O)s1,9%,-13,-33%,-2,2%,-6%
CCC1CCCCN1CCCNC(=O)CC1Oc2ccccc2NC1=O (centres undefined),0%,-11,-20%,0,-6%,4%
Cc1ccc(OCC(=O)NCc2cccs2)cc1,-6%,29*,-21%,27*,-10%,4%
CCc1sc(C(=O)Nc2ccccc2N2CCOCC2)cc1C,-25%,12,2%,-1,1%,-4%
COc1ccc(/C=C/C2=NN(Cc3ccccc3)C(=O)CC2)cc1,-8%,21,35%,-4,-6%,-6%
Cc1ccc(NC(=O)c2cccc(Cl)c2)nc1,-5%,161,-2%,29*,2%,5%
CCCCC#Cc1ccc(C(=O)NNC(=O)Nc2cc(Cl)cc(Cl)c2)o1,125%,-7,14µM*,-3,5%,1%
COc1ccc(OCCn2c(NC(=O)c3ccco3)nc3ccccc32)cc1,45%,68,-35%,20*,u,1%
Nc1ccccc1-c1nc2ccccc2c(=O)o1,29%,29*,-29%,18*,u,-7%
Cc1cccc(Nc2nc(N)nc(CN3CCC(C(N)=O)CC3)n2)c1C,-4%,9,-39%,-2,-3%,1%
COC(=O)c1ccc(-c2ccc(Cl)cc2)nc1C,9%,37*,-5%,95*,5%,-7%
O=C(N/N=C/c1cc2c(cc1Br)OCO2)c1cc2ccccc2o1,-14%,12,-56%,20,-8%,2%
CCc1nnc(NC(=O)c2ccc(S(=O)(=O)N3CCCC(C)C3)cc2)s1 (centres undefined),-10%,-5,-14%,-1,1%,-2%
SMILES,AMA1 RON2 block,Shiga inhibitor,AmpC no deterg,Cycloheximide cs,AmpC inh detg,SARS PLP yeast
CCOC(=O)C1CCN(C(=S)Nc2ccc(CC)cc2)CC1,-11%,54,-21%,43*,u,23%
O=C(Nc1ccc(OCc2ccccc2)cc1)c1ccccc1,-5%,26,4%,14*,-17%,1%
O=C(CSc1nnnn1C1CCCCC1)NCCc1ccccc1,-5%,42*,-1%,62*,7%,5%
COc1cc(NC(=O)Cn2ncc3c(=O)oc4ccccc4c32)cc(OC)c1OC,x,x,x,x,1%,x
CC(C)(C)NC(=O)CCN(/N=C/c1ccccc1)C1=NS(=O)(=O)c2ccccc21,0%,-3,2%,-1,5%,-2%
Clc1ccc(-c2nc(C3CCCCC3)no2)cc1,0%,89*,-21%,32*,-15%,2%
CCOC(=O)c1c(C)[nH]c(C(=O)COC(=O)C2CC2C)c1C (centres undefined),2%,60*,-5%,47*,3%,-1%
CCOC(=O)c1ccc(NC(=O)C2Cc3ccccc3C(=O)O2)cc1 (centres undefined),x,x,x,x,3%,x
Nc1c(Cl)ncnc1Nc1ccc(C(=O)O)cc1,-9%,x,x,x,x,x
CC(C)[C@H](COC=O)NC(=O)[C@H]1O[C@@H](n2ccc(N)nc2=O)[C@H](O)[C@@H]1O,14%,x,x,x,x,x
CC(=O)c1c(C)nn(-c2ccccc2)c1C,-3%,-3,-17%,-1,6%,0%
CCOc1ccc2nc(N3CCC(C(=O)N4CCN(C5CCCCC5)CC4)CC3)sc2c1,7%,64*,31%,48*,u,-6%
Cc1ccccc1NC(=O)CN(C)S(=O)(=O)c1cccs1,5%,-4,0%,9,-12%,-1%
CCOC(=O)c1cc(-c2ccccc2)sc1NC(=O)C(C)N1C(=O)c2ccccc2C1=O (centres undefined),5%,-7,-31%,-4,-10%,-4%
Cc1ccc(N=Nc2[nH]c3ccccc3c2O)cc1,2%,152*,-53%,68*,u,-2%
Cc1ccc(CNC(=O)c2cn(C)c3ccc(S(=O)(=O)N4CCOCC4)cc3c2=O)cc1,-1%,-13,-4%,-9,-10%,-1%
Nc1ccc(-c2nc3ccccc3[nH]2)cc1,-4%,102*,-8%,33*,u,0%
O=C(c1cn(-c2ccccc2)nc1-c1ccccc1)N1CCN(c2ccccn2)CC1,-8%,29,98%,23*,-8%,0%
Cc1ccccc1CNS(=O)(=O)c1csc(C(N)=O)c1,12%,-3,-22%,6,4%,3%
O=C(Nc1cccc2ccccc12)c1ccccc1Cl,-1%,5,-22%,6,-5%,2%
O=C1NNC(c2ccccc2)=N/C1=C\c1ccccc1,-8%,-11,-32%,-1,6%,0%
COC(=O)c1ccc(NC(=S)NC2CC3CCC2C3)cc1 (centres undefined),-20%,104*,-30%,41*,1%,6%

# Source: PubChem BioAssay
